Compound activity: PubChem BioAssay, National Center for Advancing Translational Sciences (NCATS)
D1 antag = human D1 dopamine receptor antagonism. activity change, negative = inhibition, % at 10 µM. 3.2% of 360,000 active. AID 504652. P21728. HEK293 TREx D1 cells, calcium flux, dopamine EC80; stronger effect = lower value; in the data active = activity change below about -30%
Target sequence (P21728 whole entry, looked up): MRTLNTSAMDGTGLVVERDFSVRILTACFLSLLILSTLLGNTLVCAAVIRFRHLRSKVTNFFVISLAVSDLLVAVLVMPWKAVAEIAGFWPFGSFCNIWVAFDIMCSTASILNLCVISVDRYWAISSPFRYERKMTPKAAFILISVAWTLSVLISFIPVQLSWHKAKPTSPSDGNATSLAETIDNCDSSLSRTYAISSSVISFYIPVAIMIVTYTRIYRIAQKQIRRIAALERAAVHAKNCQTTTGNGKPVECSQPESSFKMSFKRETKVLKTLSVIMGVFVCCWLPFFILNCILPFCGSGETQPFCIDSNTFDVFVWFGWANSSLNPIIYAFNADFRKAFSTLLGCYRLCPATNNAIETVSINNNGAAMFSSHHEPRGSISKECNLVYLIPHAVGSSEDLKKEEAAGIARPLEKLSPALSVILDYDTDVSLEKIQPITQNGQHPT
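Kinetic fluorescence of a calcium dye serves as the read-out. D1-expressing Hek293 Trex cells, induced overnight at 30 C, are exposed to compound for 180 s before an EC80 dopamine addition, then read 180 s further.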
DRD3 antagonist = blocks the human D3 dopamine receptor. P35462. D3R cells, DiscoveRx beta-arrestin luminescence, antagonist mode; stronger effect = lower value. max response, negative = inhibition, %. 2.5% of 360,000 active. AID 652054; in the data active = max response below about -50%; inconclusive = no clear call, values can overlap the other calls
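Cells plated overnight at 1500 cells/well, then exposed to library compounds with dopamine controls for 90 minutes at 37 degrees C. DiscoveRx reagent added for 30–60 minutes at room temperature; luminescence read, quantitative HTS format.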
D1 ag = human D1 receptor agonism | P21728 | HEK293 T-REx D1 cells, calcium flux, agonist mode | activation, % at 2 µM | 1% of 360,000 active | AID 504660; in the data active = activation above about 30%
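Agonism was scored from calcium flux recorded over 180 s (1 read/s) after pintool compound addition, following a 10-cycle baseline. Cells were inducible force-coupled HEK293 TREx D1, plated overnight at 30 C and loaded with no-wash calcium dye.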
D1 PAM = potentiators of human D1 dopamine receptor; 0.036% of 360,000 active; HEK293 TREx D1 cells, calcium flux, dopamine EC20 potentiation; potentiation, % at 10 µM; P21728; in the data active = potentiation above about 30%
DRD3 agonist = activates the human D3 dopamine receptor; P35462; 0.58% of 410,000 active; D3R DiscoveRx beta-arrestin cells, luminescence, 90 min; max activation, %; AID 652048; in the data active = max activation above about 30%
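Agonist mode: compounds and dopamine controls were applied to plated cells for 90 min at 37 degrees C after an overnight attachment at 1500 cells/well. Luminescent read-out followed 30 - 60 minutes at room temperature with DiscoveRx detection reagent.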
Each line names hits and unclear results; the compound was inactive in the other large screens. Shown are actives, neighbours in structure and some others; about 6.1% of the full set was active somewhere.

COCCCNC(=O)CCCn1c(=O)c2ccccc2n(CC(=O)Nc2ccc(C)cc2Cl)c1=O	none (no result: DRD3 antagonist)
CCCOC(=O)c1cc(O)c(O)c(O)c1	none (no result: D1 antag, DRD3 antagonist, D1 ag, D1 PAM)
COc1ccc(OCC(=O)NCC(c2ccc(OC)cc2)N2CCCCC2)cc1 (centres undefined)	DRD3 antagonist -62
O=C(NC(=S)NCc1ccccc1)C1CCCCC1	DRD3 antagonist -53.6
CN(C)c1cccc(CNC(=O)c2ccc3nc([C@@H]4O[C@H](CO)[C@H](O)[C@H](O)[C@H]4O)[nH]c3c2)c1	none (no result: D1 antag, D1 ag, D1 PAM)
CNC(=S)N1C2CCCC1CC(NC(=O)c1ccc(C)cc1)C2 (centres undefined)	none (no result: D1 antag, D1 ag, D1 PAM)
O=c1ccc2ccc(O)cc2o1	none (no result: D1 antag, D1 ag, D1 PAM)
CC(=O)c1ccc(OCC(O)CN2CCc3ccccc3C2)cc1 (centres undefined)	DRD3 antagonist -83.7
Cc1ccc(CN(C)C(=O)c2cc(Br)c(Br)s2)o1	D1 antag -35
Cc1ccc(NC(=O)c2nnn(Cc3cccc(C(F)(F)F)c3)c2N)c(C)c1	D1 antag -45 (no result: DRD3 antagonist)
COc1cc(C2C3=C(CC(c4ccco4)CC3=O)Nc3ccccc3N2C(C)=O)cc(OC)c1OC (centres undefined)	none
COC(=O)C(=C/C(C)=C/c1cccnc1)C(=O)OC	DRD3 antagonist -52
O=C1C(Cc2ccccc2)Nc2ncnc(N3CCCCC3)c2N1Cc1ccccc1 (centres undefined)	none (no result: D1 antag, D1 ag, D1 PAM)
c1cc2c(cc1Cn1cnnn1)OCO2	DRD3 antagonist -57.3
O=S1(=O)[C@H]2C[C@H](CO)O[C@@]2(CO)CN1Cc1ccc(-c2ccc(F)cc2)cc1	DRD3 agonist 31 (no result: D1 antag, D1 ag, D1 PAM)
COc1ccc(Cn2c(CNC(=O)Cc3ccc(OC)c(OC)c3)nc3cccnc32)cc1	none (no result: DRD3 antagonist)
Cc1ccc(-c2nn3c(=O)cc(CN4CCN(C(=O)Nc5cc(Cl)ccc5C)CC4)nc3s2)cc1	none (no result: DRD3 antagonist)
COc1ccc(C(C)=O)cc1CSc1nc(NCCc2ccccc2)c2ccccc2n1	none (no result: DRD3 antagonist)
O=C(CCNC(=O)Cn1ccc2ccccc2c1=O)NCCN1CCc2ccccc2C1	DRD3 antagonist -52
CCOC(=O)c1cccc(N/C=C/C(=O)c2ccc(OC)c(OC)c2)c1	none
CCOc1ccccc1N(CC(=O)N(C)Cc1ccccc1)S(=O)(=O)c1ccccc1	D1 antag -37
CCN1CCC(N(Cc2cccc(OC)c2)C(=O)Nc2cccc(C)c2C)CC1	none (no result: DRD3 antagonist)
Nc1nc(=O)n(C2OC(CO)C(O)C2O)cc1F (centres undefined)	DRD3 antagonist -78.4 (no result: D1 antag, D1 ag, D1 PAM)
COc1ccc(CNC(=O)CCSCc2cccc(F)c2)cc1	none
Oc1c(C(Nc2ccccn2)c2ccccn2)ccc2cccnc12 (centres undefined)	none
CCOC(=O)C1CCN(C(=O)CN2C(=O)COc3ccc(C(C)(C)C)cc32)CC1	none
CCOC(=O)c1cc2c(n(-c3ccc(Cl)cc3)c1=O)CCCC2=O	D1 antag -30.4
O=C(COC(=O)C1CCN(c2ccc(C(F)(F)F)cn2)CC1)Nc1ccc(Cl)cc1	none
Cc1ccc(NC(=O)CSc2nnc(C)n3c2cc2sccc23)c(C)c1	none (no result: DRD3 antagonist)
COc1ccc(OC)c(CCNC(=O)c2c(C)nn(-c3ccc(F)cc3)c2-n2cccc2)c1	none (no result: DRD3 antagonist)
Cc1nn(C2CCS(=O)(=O)C2)c2nc(C3CC3)cc(C(=O)Nc3cccc(C#N)c3)c12 (centres undefined)	D1 antag -36
Cc1ccc(NC(=O)Nc2nc3ccc(S(C)(=O)=O)cc3s2)cc1	none
COc1ccc(CN2CCN(C(=O)c3ccco3)CC2)c(OC)c1OC	DRD3 agonist 43 (no result: D1 antag, D1 ag, D1 PAM)
Cc1ccc(C)c(Nc2cc(C(=O)NCCCN(C)C3CCCCC3)c3ccccc3n2)c1	D1 antag -34.0, D1 ag 53.5 (no result: DRD3 antagonist)
O=C(/C=C/c1ccc2c(c1)OCO2)NCCSCc1ccc(Cl)cc1Cl	none
OCCN1CN=C(Nc2nc3ccccc3o2)NC1	D1 antag -42
COc1cc(C2c3c(oc4ccccc4c3=O)C(=O)N2c2nncs2)cc(OC)c1OC (centres undefined)	none (no result: DRD3 antagonist)
O=C(NCCc1cccs1)C1CC(c2cccc(F)c2)=NO1 (centres undefined)	D1 ag 40
O=C(c1[nH]c2ccccc2c1Sc1ccc(Cl)cc1)N1CCCCC1	none (no result: DRD3 antagonist)
COc1ccc(OC)c(NC(=O)Nc2cccc3ccccc23)c1	DRD3 antagonist -57
NC(N)=NC(N)=Nc1cccc2ccccc12	none
NS(=O)(=O)c1ccc(CCNCc2cc(Br)ccc2OCc2ccccc2)cc1	D1 antag -34, D1 ag 34
O=C(COC(=O)c1cccc(S(=O)(=O)N2CCCC2)c1)Nc1ccccc1C(F)(F)F	D1 antag -33
COc1cc(NC(=O)Cn2nnc(-c3ccc(C(F)(F)F)cc3)n2)c(C(=O)O)cc1OC	none (no result: DRD3 antagonist)
OCCN1CCN(CCCN2c3ccccc3CCc3ccccc32)CC1	DRD3 antagonist -125 (no result: D1 antag, D1 ag, D1 PAM)
Cc1cc(CN2CCCC(CO)(Cc3cccc(Cl)c3)C2)n[nH]1 (centres undefined)	none
Cc1ccc2[nH]c3c(c2c1)CN(C(=O)CN1CCN(Cc2ccc4c(c2)OCO4)CC1)CC3	D1 antag -35, D1 ag 42
Cn1c(C=O)c(C#Cc2ccccc2)c2ccccc21	DRD3 agonist 39 (no result: D1 antag)
CCOC(=O)c1cc(CC)sc1/N=C/C1C(=O)CC(C)(C)CC1=O	D1 antag -49
CCOC(=O)c1c(C)[nH]c(C)c1S(=O)(=O)N1CCCC(C(=O)Nc2cc(C)ccc2C)C1 (centres undefined)	none (no result: DRD3 antagonist)
Cc1ccc(C(=O)NCCCNC(=O)c2ccccn2)cc1	none
Oc1ccc(CNCC2COc3ccccc3O2)cc1 (centres undefined)	DRD3 antagonist -72.8
COc1ccc(-n2nc3c(c2NC(=O)COc2ccccc2F)CS(=O)(=O)C3)cc1	D1 antag -37.6
Cc1ccc(S(=O)(=O)N2CCC(C(=O)OCC(=O)N(C)C3CCCCC3)CC2)cc1C	D1 antag -38
Cn1c(=O)c2nc(SCC(=O)Nc3cc(Cl)cc(Cl)c3)n(C)c2n(C)c1=O	none (no result: D1 antag, DRD3 antagonist)
COc1ccc(OC)c(/C=C(\C#N)c2nc(-c3ccc(F)cc3)cs2)c1	D1 ag 42 (no result: DRD3 antagonist)
COc1ccccc1Oc1ccc2c(c1)C(=O)N(c1cccc(O)c1)C2=O	none
Cc1cc(C)c(C)c(OCCCCN2CCCCC2)c1	DRD3 antagonist -55.1
CC(=O)Nc1ccc(NC2=Nc3ccccc3N3C2=Nc2c(c(C)nn2-c2ccccc2)C3c2ccccc2)cc1 (centres undefined)	DRD3 agonist 34.1
CC(C)C(OC(=O)C1=Cc2ccccc2OC1)C(=O)NCC1CCCO1 (centres undefined)	none (no result: D1 antag, D1 ag, D1 PAM)
